MOR-DOR ag – OPRM1-OPRD1 heterodimerization agonism; activation, % at 9.3 µM; 0.3% of 340,000 active; P35372+P41143; cells, luminescence; in the data active = activation above about 18%;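 note: 0% = vehicle-treated cells and 100% = reference agonist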
Target sequence (P35372 whole entry, looked up): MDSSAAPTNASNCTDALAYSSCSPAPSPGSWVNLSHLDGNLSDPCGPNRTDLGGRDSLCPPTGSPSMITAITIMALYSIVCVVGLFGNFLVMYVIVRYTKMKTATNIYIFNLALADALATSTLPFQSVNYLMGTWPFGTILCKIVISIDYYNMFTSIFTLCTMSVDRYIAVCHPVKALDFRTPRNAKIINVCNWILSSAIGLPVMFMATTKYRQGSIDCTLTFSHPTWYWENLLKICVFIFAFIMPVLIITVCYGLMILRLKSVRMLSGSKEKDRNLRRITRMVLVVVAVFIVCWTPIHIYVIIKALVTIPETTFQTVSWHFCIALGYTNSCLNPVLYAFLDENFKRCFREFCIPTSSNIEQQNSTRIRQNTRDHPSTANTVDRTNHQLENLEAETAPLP
Target sequence (P41143 whole entry, looked up): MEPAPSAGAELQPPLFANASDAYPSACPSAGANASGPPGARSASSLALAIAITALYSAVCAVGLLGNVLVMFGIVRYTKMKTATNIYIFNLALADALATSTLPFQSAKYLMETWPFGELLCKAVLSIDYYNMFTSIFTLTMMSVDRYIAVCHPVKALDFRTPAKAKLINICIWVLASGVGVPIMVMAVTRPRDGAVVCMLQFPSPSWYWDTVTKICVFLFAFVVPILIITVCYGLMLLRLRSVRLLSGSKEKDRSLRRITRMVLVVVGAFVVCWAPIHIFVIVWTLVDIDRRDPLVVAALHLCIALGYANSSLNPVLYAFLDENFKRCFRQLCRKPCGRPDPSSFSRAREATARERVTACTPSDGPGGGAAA
MOR-DOR inv ag – mu-delta opioid heterodimer inverse agonism; P35372+P41143; cell-based MOR-DOR heterodimer luminescence; inhibition, % at 9.3 µM; 0.21% of 340,000 active; in the data active = inhibition above about 22%, passing the limit was not always enough;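 note: 0% = cells with DMSO and 100% = wells without cells with DMSO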
HTR5A inv ag – inverse agonist of human HTR5A in OPRM1-OPRD1 counter-screen. P47898. HTR5A cell line, luminescence, inverse agonism. inhibition, % at 9.3 µM. 0.083% of 340,000 active; in the data active = inhibition mostly above about 23%, no sharp cut-off; inactive = mostly below about 18%;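 note: 0% = cells with DMSO and 100% = no-cell wells with DMSO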
HTR5A ag – HTR5A agonism, opioid heterodimer counter-screen | P47898 | HTR5A agonist assay, luminescence, cell-based | activation, % at 9.3 µM | 0.61% of 340,000 active | AID 504692; in the data active = activation mostly above about 9.5%, no sharp cut-off; inactive = mostly below about 7.6%;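 note: 0% = cells with vehicle only and 100% = reference agonist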
The depositor's hits bear a star; i = inactive. Only some compounds are listed: those with a hit (about 1.1% of all), similar ones and a draw of the others.

SMILES | MOR-DOR ag | MOR-DOR inv ag | HTR5A inv ag | HTR5A ag
S=C(Nc1ccc2nccnc2c1)N1CCOCC1 | 0.9 | -4.1 | 7.4 | -2.0
CCCC1(C(=O)O)NC(c2ccccc2O)C2C(=O)N(c3cccc(Cl)c3)C(=O)C21 (stereo not given) | -3.1 | 15.6 | -41.5 | 13.9*
Cc1c(C(=O)OC2CCCC2)[nH]c2c1C(=O)CC(c1ccco1)C2 (stereo not given) | 1.2 | -6.1 | -28.0 | 10.1*
CCS(=O)(=O)N1Cc2ccccc2CC1C(=O)Nc1cccc(OC)c1 (stereo not given) | -2.8 | 13.3 | 0.1 | 0.0
O=C(CSc1cccc[n+]1[O-])c1ccc(Cl)s1 | -2.1 | 10.4 | 34.1 | 12.8*
CC(Oc1ccccc1F)C(=O)Nc1ccc2ccccc2c1 (stereo not given) | 0.9 | -5.4 | -15.8 | 10.8*
Cc1ccc(Cl)cc1N1CCN(C(=O)c2noc(C(C)C)c2[N+](=O)[O-])CC1 | 52.2* | -276.4 | -172.0 | 42.4*
CC(=O)N(Cc1c(C)nn(-c2ccccc2)c1Cl)c1ccc(Cl)cc1 | -1.6 | 9.4 | 16.7 | -3.0
COc1ccc(-c2sc3ccc(N4CCOCC4)cc3c2C#CC2(O)CCCCC2)cc1 | 4.4 | -24.6 | -46.3 | 12.8*
CCCc1nc2ccc(NC(=O)c3cccs3)cc2c(=O)n1Cc1ccc(Cl)cc1 | -1.0 | 5.1 | -8.8 | 3.6
O=[N+]([O-])c1cccc(-c2ccc3nnc(SCc4cccnc4)n3n2)c1 | -3.4 | 18.1 | -17.9 | 5.6
CN1CCN(C(=O)CN(C)S(=O)(=O)c2cc(Cl)ccc2Cl)CC1 | 0.3 | -1.9 | -7.4 | 2.8
CC(=O)n1cc(CO)c2ccccc21 | -1.2 | 5.9 | 4.1 | 2.1
COc1cc(C(N)=O)ccc1OCc1ccccc1 | -0.8 | 4.0 | -10.7 | 4.3
CC(=O)c1ccc(OCCCC(=O)NCCc2ccc(C(F)(F)F)cc2)cc1 | 0.7 | -5.3 | -10.8 | -5.2
COc1ccc(Cn2nnnc2C(c2cc3cccc(C)c3[nH]c2=O)N2CCN(C)CC2)cc1 (stereo not given) | 2.7 | -13.4 | -4.4 | 0.2
CCN(C(=O)CN1C(=O)S/C(=C\c2cccc(OC)c2)C1=O)C1CCS(=O)(=O)C1 (stereo not given) | -0.4 | 2.1 | -9.1 | 6.5
Cc1c(NCc2cc(Cl)cc(Cl)c2O)c(=O)n(-c2ccccc2)n1C | 0.2 | -0.9 | 4.2 | -2.7
CCCn1ncc(CN2CCC(n3nccc3NC(=O)c3ccccc3OC)CC2)c1C | -1.5 | 7.7 | -7.9 | 3.3
CCCC1(C(=O)O)NC(c2cccc(OC)c2O)C2C(=O)N(c3ccccc3)C(=O)C21 (stereo not given) | -1.2 | 6.2 | -1.9 | 0.6
COc1ccccc1NS(=O)(=O)c1cccc(-n2c(O)c(C=Nc3ccccc3C(=O)O)c3ccccc3c2=O)c1 | 1.4 | -7.2 | 34.0 | 13.8*
CC(=O)C(Sc1nc(N(C)C)nc(N(C)C)n1)C(=O)Nc1ccccc1 (stereo not given) | 0.9 | -4.5 | -3.7 | -2.5
O=C(Nc1ccc(N2CCCCC2)c(C(=O)O)c1)c1ccco1 | 2.0 | -11.9 | -22.3 | 10.1*
Nc1c([N+](=O)[O-])cnnc1-c1ccccc1 | -1.1 | 5.7 | 3.0 | 0.6
O=C(NCc1ccc(OC(F)(F)F)cc1)C1CC2Cn3c(nc4ccccc43)C2N1c1ccccc1 (stereo not given) | -2.3 | 13.2 | 8.7 | -3.2
SMILES | MOR-DOR ag | MOR-DOR inv ag | HTR5A inv ag | HTR5A ag
Cc1ccc(OCCNC(=O)CCc2ccccc2)cc1C | -1.9 | 9.5 | -30.2 | -2.9
COc1ccccc1C(=O)N/C(=C\c1cn(C)c2ccccc12)C(=O)N1CCOCC1 | -2.7 | 14.2 | 16.4 | 10.6*
Cc1csc(SCC(=O)N(C)c2c(N)n(Cc3ccccc3)c(=O)[nH]c2=O)n1 | -2.1 | 9.9 | -31.7 | 11.6*
COc1ccc(C(C(=O)NC2CCCCC2)N(C(=O)CCl)c2cccc(Cl)c2)cc1 (stereo not given) | 94.0* | i | -107.4 | 86.4*
COc1ccc(-c2sc3ccccc3c2-c2ccc(OCCN(C)C)cc2)cc1 | 12.3 | -66.1 | -52.1 | 13.8*
CCOc1cc(/C=C2\C(=O)N(Cc3ccc(C)cc3)C(C)=C2C(=O)OC)ccc1O | 2.3 | -9.7 | -40.0 | 16.0*
O=C(C1=C(O)C(=O)N(CCCn2ccnc2)C1c1cccc(Br)c1)c1ccco1 (stereo not given) | -5.3 | 17.4 | 22.5 | -1.2
O=S(=O)(Nc1ccc(Cl)c(Cl)c1)N1CCOCC1 | -3.1 | 21.4 | -13.8 | -5.6
CCC(CC)C(=O)c1c[nH]c(C(=O)NCc2ccccn2)c1 | 1.0 | -4.7 | -22.5 | 9.1*
Cc1cc(SCC(=O)N(C)c2c(N)n(Cc3ccccc3)c(=O)[nH]c2=O)nc2ccccc12 | -1.6 | 8.6 | 22.2 | -0.3
Cc1nn(-c2ccccc2)c(Cl)c1CN(C(=O)CCl)c1ccc(Cl)cc1 | 67.5* | -361.4 | -50.5 | 49.5*
CC(C)(C)c1cc(CCC(=O)NN)cc(C(C)(C)C)c1O | -0.3 | 1.4 | 3.0 | 12.0*
CCOC(=O)CCc1c(C)nc(-n2[nH]c(C)c(CCO)c2=O)[nH]c1=O | -0.8 | 4.2 | 11.6 | -4.3
CN1/C(=C\C(=O)COc2ccc3c(c2)OCO3)C(C)(C)c2ccccc21 | 3.1 | -18.1 | 18.2 | 13.8*
CC(C)CC(C(=O)N1CCOCC1)N1Cc2ccccc2C1=O (stereo not given) | -1.2 | 6.3 | -35.8 | 12.5*
COc1ccc(NC(=O)COC(=O)C2CC2)cc1S(=O)(=O)N1CCCCC1 | -1.0 | 4.0 | -9.2 | 1.5
O=C1C(Cl)=C(N2CCOCC2)C(=O)N1c1cccc(Cl)c1 | 0.1 | -0.7 | 30.1 | 1.9
Cc1cc(C)c2nc(-c3ccncc3)cc(C(=O)N3CCN(Cc4ccccc4Cl)CC3)c2c1 | -0.2 | 1.3 | -9.7 | 12.6*
O=S(=O)(c1ccc(Br)cc1Cl)N1CCN(CCO)CC1 | -3.8 | 17.8 | -7.8 | 1.8
Cc1ccccc1C(=O)c1ccc2c(c1)n(C)c(=O)n2C | 0.4 | -2.3 | 18.6 | 11.8*
CC(=O)N1N=C(c2cccs2)CC1c1cccc([N+](=O)[O-])c1 (stereo not given) | -8.3 | 38.2* | 32.6* | -11.9
COc1ccc(C)cc1NC(=O)c1cc(S(=O)(=O)N2CCCCC2)ccc1N1CCOCC1 | -0.8 | 4.0 | -29.9 | 8.2
C1CCC(c2nn3c(-c4n[nH]c5c4CCC5)nnc3s2)CC1 | -0.3 | 1.4 | -3.5 | 1.4
CCN(CC)c1ccc(C(=O)O)cc1 | -2.0 | 12.3 | -21.2 | -0.5
COc1ccccc1NC(=O)CN1CCN(c2ccc(Cl)cc2)CC1 | 1.2 | -5.1 | 9.5 | -3.8
CNC(=S)N(Cc1cc2cc(OC)c(OC)cc2[nH]c1=O)C1CCCC1 | -1.0 | 5.4 | 21.4 | 13.1*
Cc1ccc(-n2c(=O)[nH]c3c(C(N)=O)nc(-c4ccc(C)o4)nc32)cc1 | 3.3 | -17.6 | -40.8 | 11.2*
Cc1ccc2sc(N(CCCN(C)C)C(=O)c3ccc(S(=O)(=O)N4CCOCC4)cc3)nc2c1C | -2.9 | 15.2 | -0.2 | 0.1
Cc1oc2c(c(=O)c1C)C(=O)CC(c1ccccc1)C2 (stereo not given) | -2.1 | 9.8 | 1.6 | 1.9
